Inconclusive results are not listed. The source made the active and inactive calls. Calls follow the shape of the dose curve; as a rule, active = well fitted cell-killing curve with a large enough effect; inconclusive = small, poorly fitted or top-dose-only effect, or effect the other way; inactive = flat fitted curve, though single readings scatter. Where a SMILES comes first, the peptide text is derived from it. [ ]: non-standard residue; d: D form. PhLac = O=C(O)[CH](O)Cc1ccccc1; NMeV = CN[CH](C(=O)O)C(C)C
Columns and labels:
Test in all cases: Primary qHTS to identify gynecologic anti-cancer compounds using libraries of approved drugs and bioactive compounds (AID 1345084); also: nearly all actives have a fitted effect of over 55% in size
Settings in all cases: Gynecologic cancer cell panel viability, ATPlite luminescence, 48 h; series mostly up to 57.5 µM
JEG-3 = tested on: JEG-3
Method in brief: (§1)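 Five-concentration response, 48 h; readout is ATP-driven luciferase luminescence.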

OV90 = tested on: OV90
Method in brief: as §1

PA-1 = tested on: PA-1
Method in brief: as §1

SKOV3 = tested on: SKOV3
Method in brief: as §1

Tov-21-G = tested on: Tov-21-G
Method in brief: as §1

Tov112D = tested on: Tov112D
Method in brief: as §1
% is scaled to controls: 0 for no effect and ±100 for the full control effect.

Cn1ccnc1CCOC(c1cc2nccc(C(=O)O)c2[nH]1)c1ccccc1Cl (stereo not given)
inactive: Potency (JEG-3) | Potency (OV90) | Potency (PA-1) | Potency (SKOV3) | Potency (Tov-21-G) | Potency (Tov112D)

OC[C@H]1O[C@@H](Oc2ccc(O)c3cccc(O)c23)[C@H](O)[C@@H](O)[C@@H]1O
inactive: Potency (JEG-3) | Potency (OV90) | Potency (PA-1) | Potency (SKOV3) | Potency (Tov-21-G) | Potency (Tov112D)

COC(=O)C1=CO[C@@H](O[C@@H]2O[C@H](CO[C@@H]3O[C@H](COC(=O)/C=C/c4ccc(O)cc4)[C@@H](O)[C@H](O)[C@H]3O)[C@@H](O)[C@H](O)[C@H]2O)[C@@H]2C(CO)=CC[C@H]12
inactive: Potency (JEG-3) | Potency (OV90) | Potency (PA-1) | Potency (SKOV3) | Potency (Tov-21-G) | Potency (Tov112D)

C[C@@H](OC(=O)/C=C/c1ccc(O)cc1)C1=C[C@]2(C=C[C@@H]3C(C(=O)O)=CO[C@@H](O[C@@H]4O[C@H](CO[C@@H]5O[C@H](CO)[C@@H](O)[C@H](O)[C@H]5O)[C@@H](O)[C@H](O)[C@H]4O)[C@@H]32)OC1=O
inactive: Potency (JEG-3) | Potency (OV90) | Potency (PA-1) | Potency (SKOV3) | Potency (Tov-21-G) | Potency (Tov112D)

CC(=O)NC(CCC(=O)O)C(=O)NCCc1ccc(O)cc1 (stereo not given)
inactive: Potency (JEG-3) | Potency (OV90) | Potency (PA-1) | Potency (SKOV3) | Potency (Tov-21-G) | Potency (Tov112D)

CC(C)(O)C1CC=C(C(=O)OCC2OC(Oc3c(O)cc(C(=O)O)cc3O)C(O)C(O)C2O)CC1 (stereo not given)
inactive: Potency (JEG-3) | Potency (OV90) | Potency (PA-1) | Potency (SKOV3) | Potency (Tov-21-G) | Potency (Tov112D)

COc1ccc2c(c1)O[C@H](O[C@@H]1O[C@H](CO)[C@@H](O)[C@H](O)[C@H]1O)C(=O)N2
inactive: Potency (JEG-3) | Potency (OV90) | Potency (PA-1) | Potency (SKOV3) | Potency (Tov-21-G) | Potency (Tov112D)

CCN(c1cc(C#CCN2CCOCC2)cc(C(=O)NCc2c(C)cc(C)[nH]c2=O)c1C)C1CCC(N(C)CCOC)CC1 (stereo not given)
inactive: Potency (JEG-3) | Potency (OV90) | Potency (PA-1) | Potency (SKOV3) | Potency (Tov-21-G) | Potency (Tov112D)

O=C(/C=C/c1ccc(O)c(O)c1)OCc1ccccc1O[C@@H]1O[C@H](CO)[C@@H](O)[C@H](O)[C@H]1O
inactive: Potency (JEG-3) | Potency (OV90) | Potency (PA-1) | Potency (SKOV3) | Potency (Tov-21-G) | Potency (Tov112D)

C=C1C2=CC(O)C(C)C1(C)CC/C(C)=C/CCC1(C)OC1C2=O (stereo not given)
inactive: Potency (JEG-3) | Potency (OV90) | Potency (PA-1) | Potency (SKOV3) | Potency (Tov-21-G) | Potency (Tov112D)

C/C=C1\[C@H](O[C@@H]2O[C@H](CO)[C@@H](O)[C@H](O)[C@H]2O)OC=C(C(=O)OC)[C@H]1CC(=O)OC
inactive: Potency (JEG-3) | Potency (OV90) | Potency (PA-1) | Potency (SKOV3) | Potency (Tov-21-G) | Potency (Tov112D)

CC1(O)CCC2C(C(=O)O)=COC(OC3OC(CO)C(O)C(O)C3OC(=O)/C=C/c3ccc(O)cc3)C21 (stereo not given)
inactive: Potency (JEG-3) | Potency (OV90) | Potency (PA-1) | Potency (SKOV3) | Potency (Tov-21-G) | Potency (Tov112D)

CC(C)C(C(=O)N1CCCC1C(=O)O)N(C)C(=O)C(O)Cc1ccccc1 (stereo not given) (H-[PhLac]-[NMeV]-Pro-OH; configuration not given here)
inactive: Potency (JEG-3) | Potency (OV90) | Potency (PA-1) | Potency (SKOV3) | Potency (Tov-21-G) | Potency (Tov112D)

CC1OC(OC2C(C)OC(OC3C(OC(=O)/C=C/c4ccc(O)cc4)C(CO)OC(OC4(COC(=O)/C=C/c5ccc(O)cc5)OC(CO)C(O)C4O)C3OC3OCC(O)(CO)C3O)C(O)C2O)C(O)C(O)C1O (stereo not given)
inactive: activity change, negative = cytotoxicity (JEG-3) 2.4% [at 11.6 µM] | activity change, negative = cytotoxicity (OV90) 8.76% [at 11.6 µM] | activity change, negative = cytotoxicity (PA-1) -0.866% [at 11.6 µM] | activity change, negative = cytotoxicity (SKOV3) 28.4% [at 11.6 µM] | activity change, negative = cytotoxicity (Tov-21-G) 1.37% [at 11.6 µM] | activity change, negative = cytotoxicity (Tov112D) -2.2% [at 11.6 µM]

CC1(C)C(=O)C(C)(C)c2cc(C(=O)Nc3ccc(C(=O)O)cc3)ccc21
inactive: Potency (JEG-3) | Potency (OV90) | Potency (PA-1) | Potency (SKOV3) | Potency (Tov-21-G) | Potency (Tov112D)

CC(=O)c1c(O)cc2c(c1C)C(=O)CC(O)C2 (stereo not given)
inactive: Potency (JEG-3) | Potency (OV90) | Potency (PA-1) | Potency (SKOV3) | Potency (Tov-21-G) | Potency (Tov112D)

CC1(C)CCC(C)(C)c2cc3c(cc21)Sc1ccccc1N=C3c1ccc(C(=O)O)cc1
inactive: Potency (JEG-3) | Potency (OV90) | Potency (PA-1) | Potency (SKOV3) | Potency (Tov-21-G) | Potency (Tov112D)

COc1ccc(C2=CC(=O)OC2Cc2ccc(O)cc2)c(O)c1 (stereo not given)
inactive: Potency (JEG-3) | Potency (OV90) | Potency (PA-1) | Potency (SKOV3) | Potency (Tov-21-G) | Potency (Tov112D)

C[C@@H]1O[C@@H](O[C@H]2[C@H](OC(=O)C34CCC5(C)C(=CCC6C7(C)CC(O)C(O[C@@H]8O[C@H](C(=O)O)[C@@H](O)[C@H](O)[C@H]8O)C(C)(C(=O)O)C7CCC65C)C3CC(C)(C)CC4O)O[C@H](C)[C@@H](O)[C@@H]2O)[C@H](O)[C@@H](O[C@@H]2OC[C@](O)(CO)[C@H]2O[C@@H]2O[C@H](CO)[C@@H](O)[C@H](O)[C@H]2O)[C@H]1O (stereo not given in full)
inactive: activity change, negative = cytotoxicity (JEG-3) 16.4% [at 6.55 µM] | activity change, negative = cytotoxicity (OV90) -2.48% [at 6.55 µM] | activity change, negative = cytotoxicity (PA-1) 9.01% [at 6.55 µM] | activity change, negative = cytotoxicity (SKOV3) 13.1% [at 6.55 µM] | activity change, negative = cytotoxicity (Tov-21-G) -3.03% [at 6.55 µM] | activity change, negative = cytotoxicity (Tov112D) 10.3% [at 6.55 µM]

CC1OC(OC2C(CO)OC(OCC3OC(OC(=O)C45CCC(C)(C)CC4C4=CCC6C7(C)CCC(OC8OC(C(=O)O)C(O)C(OC9OC(CO)C(O)C(O)C9O)C8O)C(C)(C)C7CCC6(C)C4(C)CC5)C(O)C(O)C3O)C(O)C2O)C(O)C(O)C1O (stereo not given)
inactive: activity change, negative = cytotoxicity (JEG-3) 9.3% [at 6.55 µM] | activity change, negative = cytotoxicity (OV90) 0.685% [at 6.55 µM] | activity change, negative = cytotoxicity (PA-1) 14.3% [at 6.55 µM] | activity change, negative = cytotoxicity (SKOV3) 21% [at 6.55 µM] | activity change, negative = cytotoxicity (Tov-21-G) 0.671% [at 6.55 µM] | activity change, negative = cytotoxicity (Tov112D) 0.769% [at 6.55 µM]

— PubChem BioAssay (NCATS)
